Compounds with a hit are over-represented: about 1.5% of the library has one in this group of screens.
gsp ag – activates gsp, the McCune-Albright syndrome mutation; 340,000 tested, 0.13% active; AID 624287; Potency, µM (series often up to 76.9 µM), inactives show at the top dose activation (cAMP increase), hits mostly activators; gsp mutant cells, cAMP HTRF, 30 min; active = well fitted activation curve with a large enough effect; inconclusive = small, poorly fitted or top-dose-only effect, or another doubt; inactive = no such curve, though single readings can be large or run the other way; cell line not stated here;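 note: phosphodiesterase inhibitor Ro 20-1724 added with compounds to block cAMP breakdown; potency is the fitted concentration of half-maximal effect; nearly all actives have a fitted effect of over 60% in size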
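Cells stably selected in G418 were plated at 2000/well, grown 16-24 hr, then given compounds in DMSO with the PDE inhibitor […] (300 uM solution added) for 30 min at 37C; cAMP was read by HTRF.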
mIDH1 inhibitor – inhibitors of human mutant IDH1 R132H; O75874; IDH1-R132H enzyme, NADPH consumption, diaphorase/resazurin fluorescence; Potency, µM (series often up to 76.6 µM), for the others: at the top dose activity change, negative = inhibition, usual class: inhibitors; 390,000 tested, 0.093% active; note: potency is the fitted concentration of half-maximal effect; % is set by controls: 0 for no effect and ±100 for the full control effect; nearly all actives have a fitted effect of over 65% in size
Target sequence (O75874 whole entry R132H, stated change not applied): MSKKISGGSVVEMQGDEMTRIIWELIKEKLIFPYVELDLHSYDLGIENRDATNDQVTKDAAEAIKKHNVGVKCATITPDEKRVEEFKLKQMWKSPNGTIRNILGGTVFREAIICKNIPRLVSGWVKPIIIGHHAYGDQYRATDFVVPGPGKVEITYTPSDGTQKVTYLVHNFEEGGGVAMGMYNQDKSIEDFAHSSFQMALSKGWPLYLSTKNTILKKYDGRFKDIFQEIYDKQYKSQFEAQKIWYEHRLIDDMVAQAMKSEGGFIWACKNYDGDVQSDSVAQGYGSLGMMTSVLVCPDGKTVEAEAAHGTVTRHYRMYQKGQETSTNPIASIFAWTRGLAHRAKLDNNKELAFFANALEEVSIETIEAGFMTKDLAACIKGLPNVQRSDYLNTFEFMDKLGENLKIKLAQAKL
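IDH1-R132H (0.5 ug/mL) preincubated 30 min with compound, then NADPH (0.016 mM) and alpha-KG (2 mM) added; 80 min at RT, pH 7.5. Remaining NADPH coupled via diaphorase/resazurin to fluorescence (540/590 nm); concentration-response curves normalized to no-enzyme control.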
gsp antagonist – antagonizes gsp, the McCune-Albright syndrome mutation; gsp-mutant cells, cAMP HTRF, 30 min; Potency, µM (doses to about 76.9 µM), for the others: top-dose activity change, negative = inhibition, most hits filed as inhibitors; 340,000 tested, 0.4% active; AID 624288; calls by dose curve; cell line not stated here;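 note: intracellular cAMP measured with PDE inhibitor Ro 20-1724 present during compound exposure; potency is the fitted concentration of half-maximal effect; % is set by controls: 0 for no effect and ±100 for the full control effect; nearly all actives have a fitted effect of over 65% in size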
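Measurement of cellular cAMP by homogeneous time-resolved fluorescence following a 30 min compound exposure at 37C. The PDE inhibitor […] was present throughout; the assay buffer was DPBS with 0.05% BSA and 0.005% Tween 20.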
BRCA1 expr act – increases BRCA1 expression. MCF7-BRCA1-FFLuc reporter, luminescence, 48 h; response scale: scaled: vehicle 0%, 10 µM genistein 100%. 380,000 tested, 1.1% active. Potency, µM (top dose mostly 46.1 µM), for the others: at the highest dose activation, actives largely listed as activators; note: potency is the fitted concentration of half-maximal effect; nearly all actives have a fitted effect of over 80% in size
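First, MCF7-BRCA1-FFLuc cells (2000/well) attach for 2 h; next, compounds are pin-added and incubated 48 h at 37 °C; finally, luciferase reagent is added and luminescence read after 15 min.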
IL-2 act – activates IL-2 in a cell-based reporter assay. IL-2 activation reporter assay, cell-based qHTS; stimulated with anti-CD3/CD4/CD28 beads; in transgenic mouse T cells. activation, % (series mostly up to about 46 µM). 360,000 tested, 0.065% active; in the data active = activation above about 50%; inconclusive = mostly about 30% to 49%; note: 0% is about no effect
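Using fluorescent plate cytometry, EGFP and DsRed are detected in transgenic mouse T cells stimulated 18 h at 37 degrees C with antibody-coated beads after 60 min compound pretreatment.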
Numbers without * were called inactive; ? = inconclusive; nt = not tested or not shown; [ ] = remark or other dose. Unless noted, calls come from the whole dose curve; as a rule, active = well fitted curve in the direction sought with a large enough effect; inconclusive = small, poorly fitted or top-dose-only effect, or another doubt; inactive = no such curve, though single readings can be large; an effect the other way counts as inactive or inconclusive.

SMILES | gsp ag | mIDH1 inhibitor | gsp antagonist | BRCA1 expr act | IL-2 act
O=C(Nc1ccc(F)c(F)c1)c1cnn2c1NC(=C1CC1)C=C2C(F)(F)F | nt | nt | nt | 1% | nt
C=CCNc1nc(Nc2ccccc2F)nc(OCC)n1 | -10% | 3% | -3% | 10µM* | -1
CCOc1cc(C(=O)N(Cc2nc(-c3ccc(C)cc3)no2)C(C)C)cc(OCC)c1OCC | nt | 10% | nt | -1% | nt
COC(=O)c1sc(NC(=O)COc2ccccc2)nc1C | 3% | -3% | -1% | 7.9µM* | 0
O=[N+]([O-])c1ccc2nc(N3CCCC3)sc2c1 | -16% | -3% | ? | 8.9µM* | 1
C=CCN(CC=C)Cc1cc(=O)oc2ccccc12 | nt | nt | nt | -5% | -1
Cc1cc(OCc2cc(C(=O)N(C)CCc3cnn(C)c3)no2)cc(C)c1Cl | 21% | 4% | -18% | 10µM* | -3
COc1ccc(-c2cc(C(F)(F)F)c3c(N)c(C(=O)NCCSC)sc3n2)cc1 | 27% | 5% | 2% | -56% | 119*
O=C(Nc1ccc(Cc2ccncc2)cc1)C1CCC(N2C(=O)C3C4C=CC(C5CC45)C3C2=O)CC1 (configuration not stated) | ? | -3% | 7.9µM* | -86% | -4
N#Cc1c(N2C(=O)Nc3ccccc3N2O)sc2c1CCCC2 | 7%[15.4 µM] | 9% | 5% | 11µM* | 2
O=C(CN(CCc1ccccc1)S(=O)(=O)c1ccccc1)NCc1ccc(Cl)cc1 | nt | 2% | nt | nt | nt
Cc1cn(CCC(=O)Nc2ccc(N3CCOCC3)cc2)c2ccccc12 | 11% | -2% | -11% | 10µM* | 3
COc1ccc(-c2nnc(N(C)C(=O)c3ccno3)s2)cc1 | ? | 3% | 16% | 5µM* | 1
C(=C\c1ccccc1)/C=N/Nc1nc(N2CCOCC2)nc(N2CCOCC2)n1 | -30% | 4% | -7% | -1% | 0
Nc1c(O)ccc2c1C(=O)c1ccccc1C2=O | -4% | 6% | 25µM* | 67% | 0
Cc1cc(C)cc(NC(=O)CSc2nc(-c3cccc(Cl)c3)nc3c2Cc2c(CO)cnc(C)c2O3)c1 | nt | -7% | nt | nt | nt
COc1cc(OC)c(/C=C/c2cc(/C=C/c3c(OC)cc(OC)cc3OC)[n+](C)c3ccccc23)c(OC)c1 | nt | nt | nt | -68% | nt
COc1ccc(-n2nc(C(=O)NCC(=O)N3CCN(c4ccccc4F)CC3)c3ccccc3c2=O)cc1 | ? | -9% | -13% | ? | 0
Cc1cc(C)cc(NS(=O)(=O)c2ccc3c(c2)c(=O)n(C)c(=O)n3C)c1 | 25µM* | 2% | 1% | -76% | -2
C=CCNC(=O)c1ccc(-c2nc(-c3ccc(Cl)c(Cl)c3)cs2)cc1 | -16% | -3% | 2% | 2%[1.84 µM] | -2
CCN1C(=O)[C@H]2[C@@H](c3ccc(-c4ccccc4)cc3)N3CCCC[C@@]3(C(=O)OC)[C@H]2C1=O | nt | 20% | -11% | 3% | 0
COc1nnc(-c2ccc(N3CCCCC3)c(NC(=O)c3ccc(Cl)cc3)c2)c2ccccc12 | nt | 2% | nt | 9% | nt
COc1ccc(-n2nc(C(=O)NCC(=O)N3CCN(c4ccccc4F)CC3)c3ccccc3c2=O)cc1OC | -7%[15.4 µM] | 9% | 2% | 8.9µM* | -1
COc1cc(NC(=O)CSc2nnc3c4ccccc4n(C)c3n2)cc(OC)c1OC | nt | nt | nt | 0% | nt
C/C(N)=C(/C#N)C(=O)CSc1nn(-c2ccc(Cl)cc2)c(=S)s1 | -9% | 0% | 50µM* | ? | 0
SMILES | gsp ag | mIDH1 inhibitor | gsp antagonist | BRCA1 expr act | IL-2 act
CCCCCc1ccc(-c2ccc(C(=O)Oc3ccc(C(=O)OC)cc3)cc2)nc1 | nt | -17% | nt | nt | nt
O=C(N/N=C/c1cc(Br)cc([N+](=O)[O-])c1O)c1ccc(NC(=O)c2ccc(F)cc2)cc1 | -37% | -21% | 0% | -1% | -2
Cc1onc(-c2ccccc2)c1C(=O)Nc1cccc2nsnc12 | 35µM* | 4% | 21% | 1% | 0
COc1cc(NC(=O)CN(C)S(=O)(=O)c2ccc3c(c2)CCCC(=O)N3)cc(OC)c1OC | nt | -5% | nt | -2% | nt
COC(=O)/C(=C\C(=O)c1ccccc1)Nc1cccc(C(F)(F)F)c1 | -11% | 4% | -12% | 10µM* | -2
CC(C)=CCC/C(C)=C/CC/C(C)=C/CCC1(C)CCc2cc(O)ccc2O1 (configuration not stated) | nt | nt | nt | 0% | nt
O=C(NCC1CCCCC1)c1ccc(F)cc1Cl | -2%[15.4 µM] | 4% | 8% | 5.6µM* | 0
c1ccc(OCc2nc(-c3cccs3)no2)cc1 | -6% | 0% | -6% | 11µM* | -2
CCN1/C(=C/c2ccc3cccc(C)c3[n+]2CC)Sc2ccccc21 | ? | 4% | -26% | -73% | 54*
Cc1c(C(=O)Nc2ccc(Cl)cc2)c2ccccn2c1CCc1ccncc1 | ? | 8% | 0% | 27% | -1
O=C(NCCc1ccccc1)C(=O)NC1CCCCC1 | -40% | 2% | 1% | 4µM* | 0
CCCCC(=O)Nc1c(C(=O)N2CCN(c3ccccc3)CC2)oc2ccccc12 | nt | 1% | nt | nt | nt
O=C(NC1CCCCCCC1)c1c(O)c2ccccc2[nH]c1=O | -10% | -1% | -1% | 10µM* | -1
COc1ccc(NC(=O)Nc2ccc3c(c2)N(C)C(=O)CS3)cc1Cl | -13% | 3% | 50µM* | -52% | 4
c1ccc2c(c1)ccn2CCCN1CCCCC1 | -10% | 7% | -3% | -15% | 3
CCOC(=O)N1CCN(C(=O)CCCN2C(=O)CSc3nc(C)cc(C)c32)CC1 | 18% | 0% | 50µM* | -6% | -1
N#Cc1c(N)[nH]c(C(=O)c2ccccc2)c1-c1ccccc1Br | nt | nt | nt | 7% | 0
COc1ccc(OC)c2sc(N(Cc3cccnc3)C(=O)c3ccco3)nc12 | nt | 0% | nt | nt | nt
CC(C)(C)CC(=O)Nc1cccc(-c2cn3cccnc3n2)c1 | -25% | -5% | 0% | 8.9µM* | 0
O=C(O)CCN1C(=O)/C(=C/c2cn(-c3ccccc3)nc2-c2cccs2)SC1=S | 3% | ? | 35µM* | -13% | 0
Cc1ccccc1N1CC(C(=O)Nc2nnc(SCCN3CCOCC3)s2)CC1=O (configuration not stated) | ? | -14% | 32µM* | -1% | -3
COCCn1c(=N)c(C(=O)NCCc2ccc(OC)cc2)cc2c(=O)n3cccc(C)c3nc21 | 1% | 3% | 12% | 0% | 1
Cc1ccc(-c2nc(C#N)c(NCCc3ccccn3)o2)cc1 | 0% | -3% | 3% | 3.5µM* | 1
COc1ccc(C(=O)NC(=S)NC(C)(C)C)cc1Br | ? | 10% | -4% | 11µM* | 2
COC(=O)c1sc2nc(C)nc(SCC(=O)N3CCC(C(=O)O)CC3)c2c1C | 16µM* | 5% | 0% | -1% | 0
SMILES | gsp ag | mIDH1 inhibitor | gsp antagonist | BRCA1 expr act | IL-2 act
Cc1ccccc1-c1nnc(SCc2ccccc2)o1 | -1% | 10% | -8% | 10µM* | -3
Cc1ccc(-c2csc(NC(=O)c3ccc(Br)cc3)c2C(=O)O)cc1 | 9% | 21% | ? | 2µM* | 0
O=C(O)c1ccccc1NN=Cc1ccccc1 | 28% | -1% | 25µM* | ? | 0
CSc1nc(C)cc(SCC(=O)Nc2ccccc2)n1 | 32µM* | 4% | ? | -13% | -3
CCOc1ccc(CCN2C(=O)C(=O)N([C@@H](Cc3ccccc3)CN3CCC[C@H]3CN3C(=O)C(=O)NC[C@@H]3Cc3ccc(O)cc3)C[C@@H]2Cc2ccc(O)cc2)cc1 | nt | nt | nt | -16% | 0
CC(C)n1nnc(-c2ccc(OCc3ccccc3F)cc2)n1 | ? | -2% | -23% | 4.5µM* | 1

Screening results deposited in PubChem BioAssay by National Center for Advancing Translational Sciences (NCATS).
